Data as given in the supplement of paper PMC10105736.
A number with no mark means an inactive call.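 Rule for the calls: active = MAPPIT score above the 99th percentile of random reference set scores in the same batch; inactive = at or below it.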

Experiments:
Assay in all cases: MAPPIT interaction score (arbitrary units); higher = stronger binary interaction signal, active = hit call of the paper
[1] = target: CG5708; conditions: MAPPIT configuration: N-C; pair source set: screen_4
[2] = target: Polr3F; conditions: MAPPIT configuration: N-C; pair source set: screen_3
[3] = target: hale; conditions: MAPPIT configuration: N-N; pair source set: screen_1
[4] = target: pasi2; conditions: MAPPIT configuration: N-N; pair source set: Lit-BS-16
[5] = target: CG5883; conditions: MAPPIT configuration: N-N; pair source set: RRS
[6] = target: CG6933; conditions: MAPPIT configuration: N-N; pair source set: Lit-BS-16
[7] = target: CG5662; conditions: MAPPIT configuration: N-N; pair source set: screen_2
[8] = target: CG5854; conditions: MAPPIT configuration: N-N; pair source set: Curagen_high_conf
[9] = target: Zip88E; conditions: MAPPIT configuration: N-N; pair source set: Lit-BS-16
[10] = target: CG6712; conditions: MAPPIT configuration: N-N; pair source set: DPIM
[11] = target: CG6683; conditions: MAPPIT configuration: N-N; pair source set: Lit-BS-16
[12] = target: CG8654; conditions: MAPPIT configuration: N-N; pair source set: DPIM
[13] = target: vih; conditions: MAPPIT configuration: N-N; pair source set: Curagen_low_conf
[14] = target: CG5174; conditions: MAPPIT configuration: N-N; pair source set: Curagen_high_conf
[15] = target: CG6664; conditions: MAPPIT configuration: N-N; pair source set: DPIM
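Note: HEK293T cells with Epo stimulation, STAT-responsive firefly luciferase reporter, fold induction versus unstimulated cells divided by the larger fold induction of two negative controls lacking either bait or prey.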

B1: H2.0 (protein)
chain: MLLHESAASMEQSMPENLSTHMYGECEVNPTLAKCPDPVNVDHELPTKESCASTTIVSTSPTSATSTTKVKLSFSVDRLLGSEPEESHRQSSSSPSTKSCCDGSILACCSFPHCFSQANAESRRFGHATLPPTFTPTSSHTYPFVGLDKLFPGPYMDYKSVLRPTPIRAAEHAAPTYPTLATNALLRFHQHQKQQHQQHHHHQHHPKHLHQQHKPPPHNSTTASALLAPLHSLTSLQLTQQQQRFLGKTPQQLLDIAPTSPAAAAAATSQNGAHGHGGGNGQGNASAGSNGKRKRSWSRAVFSNLQRKGLEIQFQQQKYITKPDRRKLAARLNLTDAQVKVWFQNRRMKWRHTRENLKSGQEKQPSAVPESGGVFKTSTPSGDGTPQEALDYSSDSCSSVDLSEQADEDDNIEINVVE
MAPPIT interaction score [1]: 2.81 | MAPPIT interaction score [2]: 2.33 | MAPPIT interaction score [3]: 0.405 | MAPPIT interaction score [4]: 2.43

B2: mRpL39 (protein)
chain: MSAATKLHKTSWCALRQLQQYRTKANFSGSSASLAKRNDLFNQEQRRQRDAVGRIDKIEVRYLGLPEDVTLVMNGNISTPFNCAQHLSEGHCKRSALALIDGSVPWDMHRPLQESCTLQLLNFHVSEPHVVNKAFWRTCSFMLGAALNRAFKPEANLQLHSFPGPNIKSGSFVHDIVLQTQNWEPGKEEMRALSAEMVKLAAQDLRIERLDVQQDLAQEMFKDSKYKSEQLPSISQQTNGRVTLYRLGDHIDISRGPMVASTSFLGKCVISAAHKVAEEGPSGAFYRIQGVALPSGFQLNHVAFGVLEERSKKPSPARLPNEPFEEQQQLQLS
MAPPIT interaction score [5]: -0.604

B3: frj (protein)
chain: MSIDDVIYVICLLGCIGAGSYVKKIADEGQRKLVSTGLGVLVVVIVSGLHSLHCFVSLALGTAAVLLVHPSKGHLVTFAVMFGYLVFFRIFDFYFGIPGHTNMIQMILTLKVSGIAFEKTAAWKRLQAHDEQKKNDQRDVHQESPIEITDYDVELQSLSAAEILHYSFNYIGVLTGPYYRYRTYRDYFEMPFKTYAPTVEATLEKLKYAVFYCALYLATNYMWPLDYALSDEFFNDRSFVYRLLYVWPTFFTFRARIYTGLTLSECVCTMAGFGAYPDESDPNNGEGPRKRYQHLKRDADKHTYNFTTIVNTRVLEVERCWTFREGMKHWNVCVQYWLAVNVYKLFPSKKYRTGATLLCSAYWHGFRPGHYFCIMGAPFYVSLEDMWDKLVRKSATGTSRRVIDVIFWIFKWFAFSYLGEAFLLSSFGNIWRFYSSVYHIGYISWAAMTALGFYLTSQRKAAERRKKRAAEKAAGGDGIAAAIEKEKAQ
MAPPIT interaction score [6]: 0.0283

B4: CG9393 (protein)
chain: MEMQLGAMLYVYKGEYGLPSIDFECLRALCLLRFTRCPMDVQTSSNPLRSGAGKLPYLQIGNQKFAGYRQIKRVLDLEGYPIDAHLSTKQKHLSTAYANWVFTNLHAYYHYFLFGEPHNFDTTTRGLYAKRTPFPFNFYYPSSYQREACDVVQVMAGFDVNDKLDKHEGDYLVVNAKKVVNLLSRKLGRKVWFFGDTYSEFDAIVYSYLAIIFKIALPNNPLQNHIKGCQNLVNFINRITKDIFRIEGYSSVKLTKTPSGTEASLTASERKFLDSELNTKIVAGVGAVLAMGAFAAWRGIYNQLTTRSSTDYDGIDYEDDEMEEGLD
MAPPIT interaction score [7]: 4.82 (active)

B5: pip (protein)
chain: MSLNAERSYKMKLRDVENAFKYRRIPYPKRSVELIALLAISCTFFLFMHTNKLNSRLKEMEVKLQPSEFSALGLTGNHISGHDAGKHDDINTLHGTYQYLKSTGQKVGYNVHDRRSSEEQLRTPTAHGHHHDHHSHHHHMHQQEKIDGHKHKASHDKQLAVPDNKHKEDEVHYEDDEDEVEENDDDLANDVGTTDSEGFNFKADLLNNTKYAEVDFVFFNRVPKVGSQSLMELMARLGKINGFTHARNKGSAHETIVMNKQRQNDLIADLLTRPKPHIYSQHIAYINFTRFHLPKPIYINLIRDPIDRIISWHYYIRAPWYYRDMQAKLGENAIPMPSEEFMNLDLDTCVRNHDPHCTFTQMQIKNPVGDHRRQTLFFCGMNQKLCMPFNSEAAMQKAKRTVETEYAVVGTWEDTNITLSVLEAYIPRYFRNAKVAYYLGKDRLSRVNRNNVTRIVSDETRLILRKNLTNEIEFYEFCKQRLYLQYAALSHGKRFGEDDYLLVPEQQNEYNEDY
MAPPIT interaction score [8]: -0.136 | MAPPIT interaction score [9]: 0.425

B6: Inx7 (protein)
chain: MLNTFSSVRQYLKFDLTRVVIDNIVFKLHYRWTFVILLVATLLITSRQYIGEHIQCLSDGVVSPVINTFCFFTPTFTVVRDQNQTAYRPGSEPPGIGAFDPEKDTIKRHAYYQWVPFVLFFQALCFYIPHALWKSWEGGRIKALVFGLRMVGLTRYLKNDSLRIGKLNIPSMAEAEERVKDIRRTMIDRMRLNQSWGAHLVFAEVLNLINLLLQITWTNRFLGGQFLTLGPHALKNRWSDELSVLDLVFPKITKCKFHKFGDSGSIQMHDALCVMALNIMNEKIYIILWFWYAFLLIVTVLGLLWRILTLCFYRNVTFTRWSLYWAKPGQLDENELLAVIDKCNFSNWMFLFFLRSNLSEFLFKKVIYHLASEFPNPDHDNDVNAYREAPPTPAKNRYPELSGLDTIDSPLLHLRRNGSPSAGGAQGPSTSDMAKLPV
MAPPIT interaction score [6]: -0.387

B7: Vha55 (protein)
chain: MNAQQAQREHVLAVSRDFISQPRLTYKTVSGVNGPLVILDEVKFPKFAEIVQLRLADGTVRSGQVLEVSGSKAVVQVFEGTSGIDAKNTLCEFTGDILRTPVSEDMLGRVFNGSGKPIDKGPPILAEDFLDIQGQPINPWSRIYPEEMIQTGISAIDVMNSIARGQKIPIFSAAGLPHNEIAAQICRQAGLVKLPGKSVLDDHTDNFAIVFAAMGVNMETARFFKQDFEENGSMENVCLFLNLANDPTIERIITPRLALTAAEFLAYQCEKHVLVILTDMSSYAEALREVSAAREEVPGRRGFPGYMYTDLATIYERAGRVEGRNGSITQIPILTMPNDDITHPIPDLTGYITEGQIYVDRQLHNRQIYPPVNVLPSLSRLMKSAIGEGMTRKDHSDVSNQLYACYAIGKDVQAMKAVVGEEALTPDDLLYLEFLTKFEKNFISQGNYENRTVFESLDIGWQLLRIFPKEMLKRIPASILAEFYPRDSRH
MAPPIT interaction score [10]: -0.225

B8: Fer1HCH (protein)
chain: MVKLIASLLLLAVVAQAYGDFKCSLAVPEITKDWVDMKDACIKGMRNQIQEEINASYQYLAMGAYFSRDTVNRPGFAEHFFKAAKEEREHGSKLVEYLSMRGQLTEGVSDLINVPTVAKQEWTDGAAALSDALDLEIKVTKSIRKLIQTCENKPYNHYHLVDYLTGVYLEEQLHGQRELAGKLTTLKKMMDTNGELGEFLFDKTL
MAPPIT interaction score [11]: -0.52 | MAPPIT interaction score [12]: 0.0556 | MAPPIT interaction score [13]: -0.155

B9: rad50 (protein)
chain: MSSIESLSIQGIRSFGTYADDLQSIKFSSPVTLILGENGCGKTTVVECLKYALTGECPPGSDRGKSFVHDPKIFGLNEVLAQIKMQVRDRRGAQVSICRTMKVSKKRNKMSFETMDSTINFLTGAGQSKREKQDSLSGRSVDIDVAISDFMGVSKAIINNVLFCHQEDSSWPLDESKKLKEKFDAIFGITEYNKALDKIIKLRKEAMEELKIKEANIKHVAYLKQEMEVKTLNLQKAQRKCDAIKAQCSECEEEMKPIEARLVEIRNVEFEIGKYQAQKVEMDTKHKNCKDQISTLTLKIKKPFRGTLDELDQEISNFDQRMLEMRQKRTEVEGDLSQIKRSSVAEQEKLGTQDRKHCLAKQRHQSELACRAQLLKRVKEFCRELHIPIDCDLVEQPEKMGEVLRDIEAMIITKHCEITEIVEQNEKADRSRQVKIDELRIELTKSEQSVTAQEKQRESSKRESETLGVEIKKIETSMQDLKKLEKEINEVNELYESATKNIDQQAIKDAIARKKASIAENQIQFKKLDEQLTFLGSMAKLVAECSLKQKELDKKNQEVHRVRSRHSDHFGKLFKEPITCNYRRSMQVVYEKLRREIQELNEKANTQKLKEQSYEIKRKNLISDISRMEKELKDSEELIYQKCRSTPYDDLLERSKTTISKLQFDHGALKSSEALYKKYIQKMDEEPSCPLCHHNMTSDEACDLTSELTDEIQKLPDNITRAEKALKAEQIKYENLLQLKPTILKVKELKDSLPQKKEELKKVEELLGDSVSEYETLIALIGEPTHNMELANSMMGDMSLLDEALKDSARLTKDLDLQKGQLPASYDSSVSMDDLQAEKSKVSKELETERKELESAQNAVQQQMDALNRLREKKNSLKDRQIHLREGLQSLPQLKERLEKLNSFLTTVASEISELKAKIQPLKLNLRAAIEEKERLKKSESEKLAQLNSKYNSYKSTDHDIQRLNKEAEDYAKLDLRNEIKKLDEIIMASKDKLRKLEAEISLKTDELETIKTECSNQQTVERDLKDNRELKQLEDKEAKLRESCQVLDKQLGNLDFHSVSKEKVNLTKQRDKATVRKGELLGQLGEIHSQVNKLQREIDEPRFKESLKNFRKANYEIEVTRLCIEDLGQYRLALEWALIQFHSEKMEMINRLIREYWRKIYRGNDIDYIQVKTDEVSSDASADRRKTYNYRVVQSKNYSEIEMRGRCSAGQRVLASLIIRLALAETFSSNCGVLALDEPTTNLDRANINSLCEALNCIVEERQSQSNFMLIIITHDENFVSSLGKITSYHRVFRNEECKSVIRRVEAGPSKKALIDQ
MAPPIT interaction score [14]: 0.0423

B10: Cbp80 (protein)
chain: MSRRRAHDTEDEGYDHRRNKRRRVSENQEIEDRLESLILRVGERSTSSVESNLEGLVSVLEADLGTFRLKILRILSDCAVRMPEKCTVYTTLVGLLNAKNYKFGGEFVDHMVKTFKESLKMCRWDAARYSLRFLADLVNCHVISATSLLQLLDTMIDVSNEDTVPQVRRDWFVFAVLSTLPWVGRDLYEKKESALESLLLRIEVYLNKRSKKHHNALRVWSSDAPHPQEEYLDCLWAQIRKLRQDNWAEKHIPRPYLVFDSILCEALQHNLPTIVPPPHHDNFEYPMPWVVYRMFDYTDCPDGPNLPGAHSIERFLIEEHLHHIIETYHHERKDCAAQLLSFPYKHKIPLEYCIVEVVFAELFHMPTPRYLDICYGSILIELCKLQPATLPQVLAQATEILFMRIDSMNTSCFDRFVNWFSYHLSNFKFTWSWDEWDSCLLLDGEHPRPKFIQEVLQKCLRLSYHQRITEMMPTTYAKLIPLTPVPNYKYANEEAANLPGTTVAHQLVVAIRQKCTPEEVVNILKDIPNSGYSGEEMSDGSFNALKIDVFVQTLLNLGSKSFSHSFAAISKFHSVFRALAETEEAQICILHNIFELWSSHQQMMVVLIDKLLKLQIVDCSAVATWIFSKEMTGEFTKLYLWEILHLTIKKMNKHVIKLNTELSEAKEKLAKADSSSSDSEDDSSHKRKKPITHADKPSEEVVERMEEKLEAANVNQKRLFLIVFQRFIMILSEHLLRSDTDGRDPDTDWYRWTIGRLQQVFLMHHEQVQKYSSTLETLLFTSDLDTHILEVFQQFVALRA
MAPPIT interaction score [15]: -0.12
